Measurements reported in PubChem BioAssay AID488969 (Vanderbilt High Throughput Screening Facility, 2010).
Over roughly 110,000 compounds, “z-score” has its median near -0.1; the highest 2% begin near 2. This excerpt belongs to a sample that is enriched for the highest values. The source made the active and inactive calls.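 Rule for the calls: active = z-score in the third read window above 3 or below -3; inactive = the rest.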

The compounds below were run against Metabotropic glutamate receptor 8 (Rattus norvegicus) (UniProt P70579) (assay: rat mGluR8 modulators via GIRK flux, primary screen, cell-based, thallium flux, HTS (AID 488969)). Conditions: HEK293 rat mGluR8, GIRK (G protein-gated inwardly rectifying potassium channel) thallium flux, FluoZin2; at 10 µM; stronger effect = higher value; submaximal glutamate (EC20) added with thallium.
Metabotropic glutamate receptor 8 (Rattus norvegicus), sequence (P70579 whole entry, looked up): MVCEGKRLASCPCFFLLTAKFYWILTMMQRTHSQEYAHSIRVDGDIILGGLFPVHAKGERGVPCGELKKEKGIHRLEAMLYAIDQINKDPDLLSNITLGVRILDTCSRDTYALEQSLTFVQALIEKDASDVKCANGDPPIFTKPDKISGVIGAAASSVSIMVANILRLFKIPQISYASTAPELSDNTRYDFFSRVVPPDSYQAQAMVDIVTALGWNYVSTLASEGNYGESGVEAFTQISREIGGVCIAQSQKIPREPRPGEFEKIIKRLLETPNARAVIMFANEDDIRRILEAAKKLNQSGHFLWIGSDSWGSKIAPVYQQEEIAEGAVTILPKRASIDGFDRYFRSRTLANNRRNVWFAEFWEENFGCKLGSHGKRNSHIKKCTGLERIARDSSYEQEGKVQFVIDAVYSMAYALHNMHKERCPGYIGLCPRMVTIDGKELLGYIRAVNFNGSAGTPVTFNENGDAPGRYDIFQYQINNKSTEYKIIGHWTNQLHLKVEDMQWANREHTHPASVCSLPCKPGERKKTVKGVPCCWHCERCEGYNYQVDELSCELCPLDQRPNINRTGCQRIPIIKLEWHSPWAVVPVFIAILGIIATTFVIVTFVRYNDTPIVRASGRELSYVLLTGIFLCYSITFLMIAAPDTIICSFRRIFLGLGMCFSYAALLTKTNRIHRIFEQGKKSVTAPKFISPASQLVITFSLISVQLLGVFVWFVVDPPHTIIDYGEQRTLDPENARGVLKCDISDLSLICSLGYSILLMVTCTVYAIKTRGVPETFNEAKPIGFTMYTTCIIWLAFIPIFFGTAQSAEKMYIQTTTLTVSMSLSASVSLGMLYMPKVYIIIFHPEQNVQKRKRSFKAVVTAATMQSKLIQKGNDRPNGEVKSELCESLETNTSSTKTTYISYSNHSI

Row | Compound | z-score
1 | Cc1ccc(S(=O)(=O)N(C)C)cc1NC(=O)CCNC(=O)c1ccccc1Cl | -0.212
2 | CCOC(=O)c1sc(NC(=O)c2ccco2)nc1-c1ccccc1 | 0.0322
3 | COc1ccc(CCN2C(=O)C(Oc3ccccc3)C2c2ccc3c(c2)OCO3)cc1 (centres undefined) | -0.146
4 | COc1ccccc1N1CCN(C(=O)c2ccc(CN3CCc4ccccc4C3)cc2)CC1 | -0.0526
5 | CC(=O)c1ccc(Oc2ccc(C(C)=O)cc2)cc1 | -0.0838
6 | Cn1c(NCC(O)CO)nc2c1c(=O)n(Cc1ccc(Cl)c(Cl)c1)c(=O)n2C (centres undefined) | -0.188
7 | O=C(Oc1cccc2c(OC(=O)N3CCCC3)cccc12)N1CCCC1 | -0.117
8 | CCOC(=O)C1CCN(c2c(Nc3ccc4c(c3)OCCO4)c(=O)c2=O)CC1 | -0.277
9 | CCCCNC(=O)CSc1nc2ccccc2c(=O)n1Cc1ccc2c(c1)OCO2 | 0.908
10 | COc1ccc(-c2nc(NC(=O)c3ccc(OCC(=O)N4CCOCC4)c(OC)c3)sc2C)cc1 | -0.218
11 | COc1cc(-c2nc(-c3ccc(NC(=O)c4ccc5c(c4)OCO5)cc3)no2)cc(OC)c1OC | 0.262
12 | Cc1cccc(N2CCN(C(=O)COc3ccc4c(c3)CCC4)CC2)c1C | -0.161
13 | COc1cc(NC(=O)COc2cccc(OC)c2)cc(OC)c1 | 0.638
14 | COc1ccc(OC)c(NC(=O)CSc2ncccn2)c1 | -0.134
15 | CC(C)(C)NC(=O)C(=O)NNC(=O)COc1ccccc1 | 0.182
16 | CCC(=O)Nc1cccc(NC(=S)NC(=O)c2ccccc2)c1 | -0.455
17 | COc1ccc2cc(C(=O)NCCO)sc(=O)c2c1OC | -0.297
18 | CCOC(=O)CNC(=O)CSc1nc(N(C)C)nc(N2CCOCC2)n1 | -0.116
19 | CCc1cc(-c2n[nH]c(=S)n2-c2ccccc2C)cs1 | -0.325
20 | Nc1ccc(-n2cnc3cc([N+](=O)[O-])ccc32)cc1 | -0.118
21 | CNC(=O)c1ccc2nc(NC(C)=O)sc2c1 | 8.42 (active)
22 | C/C(N)=C(/C#N)C(=O)CSc1nc2ccccc2c(=O)n1CCCO | -0.389
23 | O=C(NC(=S)N1CCCc2ccccc21)c1ccc([N+](=O)[O-])cc1 | 14.7 (active)

Row | Compound | z-score
24 | O=C(CSC1=NS(=O)(=O)c2ccccc21)Nc1ccccc1 | -0.326
25 | CCC1CCCCN1Cc1ccc(OC)c(C)c1C (centres undefined) | 0.363
26 | CCOC(=O)c1cc(-c2ccc(C#N)cc2)nc2c1c(C)nn2CCC#N | -0.234
27 | CCc1cc(C(=O)NNC(=S)Nc2cccc(C)c2)cs1 | 7.17 (active)
28 | O=C(Cn1c(=O)n(-c2ccccc2)c(=O)c2sccc21)N1CCCC1 | -0.24
29 | Cc1ccc(C(=O)NC(C)c2ccc(F)cc2)cc1 (centres undefined) | -0.249
30 | CC(C)(C)NC(=O)C(=O)NNC(=O)COc1ccc(Br)cc1 | 1.89
31 | Cc1ccc(-c2nc3ccc(NS(=O)(=O)c4ccccc4)cc3[nH]2)o1 | 1.31
32 | Fc1ccc(NC(=S)NCCc2ccccc2)c(F)c1F | 2.71
33 | Cc1cc(-c2n[nH]c(=S)n2/N=C/C(Cl)=C/c2ccccc2)n[nH]1 | -0.527
34 | CN=C1c2cc3cc(OC)ccc3n2CCN1C | 0.371
35 | CC(C)NC(=S)N=Nc1c(O)[nH]c2ccc(C(C)C)cc12 | 0.589
36 | CC(=O)Nc1ccc(Oc2cc(C#N)c(C#N)cc2N2CCOCC2)cc1 | 0.123
37 | CSc1ccccc1NC(=O)C1CC(c2ccccc2O)=NO1 (centres undefined) | -0.288
38 | COc1cc(OC)c(OC)cc1CN(C)C(c1ccccc1)c1nnnn1-c1ccccc1C (centres undefined) | 0.0196
39 | CCCc1cc(-c2nc(-c3ccc(Cl)cc3)cs2)ccn1 | -0.136
40 | Cc1c(N=C2SCC(=O)N2/N=C/c2ccccc2Cl)c(=O)n(-c2ccccc2)n1C | 0.339
41 | CC(C)CCNC(=O)CSc1nc2ccsc2c(=O)n1NC(=O)c1ccccc1 | -0.0204
42 | CN(C(=O)CSc1nc2ccccc2n1CCc1ccccc1)C1CCS(=O)(=O)C1 (centres undefined) | 0.483
43 | O=C(NNC(=O)c1sc2ccccc2c1Cl)Nc1ccc(Cl)cc1 | -0.0174
44 | OCCCc1nc2n(n1)C(c1cccs1)C=C(c1ccc(Br)cc1)N2 (centres undefined) | 5.08 (active)
45 | Cc1cc(C)n2nc(SCC(=O)N3CCc4ccccc43)nc2n1 | 0.255
46 | COCCNC(=O)/C(C#N)=C/c1ccc(-c2ccc(S(=O)(=O)N3CCOCC3)cc2)o1 | -0.137

Row | Compound | z-score
47 | O=C(CSc1nc2ccccc2[nH]1)NC1CCCc2ccccc21 (centres undefined) | 2.41
48 | COc1cc(NC(=O)CS(=O)(=O)c2ccc(C)cc2)cc(OC)c1OC | 3.72 (active)
49 | CCCCCCCCCOC(=O)C[n+]1csc(CCO)c1C | 0.0302
50 | CCc1ccc(NCc2nc3ccccc3c(=O)[nH]2)cc1 | -0.644
51 | C=CCN(CC=C)C(=S)NC(=O)c1ccc([N+](=O)[O-])cc1 | 4.84 (active)
52 | O=C(CCC(=O)c1cccs1)Nc1ccc(F)c(F)c1F | 0.32
53 | CCn1c(SCC(=O)c2cc(C)n(C)c2C)nnc1-c1ccccc1 | 0.0656
54 | CC(C)Oc1cccc(C(=O)NC(=S)Nc2cccc(NC(=O)c3ccccc3Cl)c2)c1 | -0.41
55 | CCCN(CCC)CCCOC(=O)c1ccc(Cl)cc1Cl | 3.95 (active)
56 | CCOC(=O)COc1ccc(S(=O)(=O)Nc2ccc(C)cc2)cc1 | -0.352
57 | O=C(CN1CCOCC1)Nc1ccc(Oc2ccccc2)cc1 | 1.91
58 | COc1ccc(NC(=O)C(=O)NCCC2=CCCCC2)c(OC)c1 | -0.33
59 | Cc1cc(/C=c2/sc3nc4ccccc4n3c2=O)c(C)n1-c1ccccn1 | 6.08 (active)
60 | Cc1ccccc1NC(=O)C(=O)NC(C)CCc1ccccc1 (centres undefined) | 7.37 (active)
61 | COC(=O)C(CC(C)C)NC(=O)c1ccc(F)cc1 (centres undefined) | -0.19
62 | CC(C)(C)NC(=O)C(c1ccc(F)cc1)N(Cc1ccco1)C(=O)Cn1nnc(-c2cccs2)n1 (centres undefined) | -0.585
63 | CCOC(=O)C1=C(C)OC(N)=C(C#N)C1c1cc(F)ccc1F (centres undefined) | -2.09
64 | O=C(Cc1c(F)cccc1Cl)NCC1CCCO1 (centres undefined) | 0.148
65 | O=S(=O)(c1ccccc1Cl)N1CCCC1c1nc(-c2ccc(Cl)cc2)no1 (centres undefined) | 0.14
66 | Cc1ccc(OCC(=O)N2N=C(c3cccnc3)CC2(O)C(F)(F)F)cc1C (centres undefined) | -0.105
67 | COc1cc(OC)c(NC(=O)CCNC(=O)Cn2cnc3ccccc3c2=O)cc1Cl | 2.94
68 | CS(=O)(=O)N(CC(N)=O)c1ccc2c(c1)OCO2 | -0.00195
69 | Cc1ccc(OCc2nc(-c3ccc(-n4cccc4)cc3)no2)cc1C | -0.0508

Row | Compound | z-score
70 | CC1CCCC(C)N1C(=O)CSc1nnc(NC(=O)Cc2cccs2)s1 (centres undefined) | -1.05
71 | CCC(=O)Nc1ccc(-c2csc(NNC(C)=O)n2)cc1 | -0.182
72 | COCCNc1ncnc2c1cnn2-c1ccc(Cl)cc1 | 0.0016
73 | CCOC(=O)CSC1=Nc2ccccc2C2=NC(CC(=O)NCc3cccs3)C(=O)N12 (centres undefined) | 0.253
74 | Cc1cc(C)n2nc(C(=O)NCc3ccccc3)cc2n1 | 0.128
75 | O=C(NC(=S)N1CCN(Cc2ccccc2)CC1)c1ccccc1 | 6.31 (active)
76 | Clc1ccc2c(c1)C(N1CCNCC1)Cc1ccccc1S2 (centres undefined) | 3.92 (active)
77 | COCC(=O)Nc1nnc(COc2ccc(Cl)cc2)s1 | 0.279
78 | CCCN1CNC(=S)N(c2ccc(C(=O)OCC)cc2)C1 | -2.04
79 | Cc1cc(C)cc(C(=O)N2CCCCCC2)c1 | 0.076
80 | CSc1nnc(C2CCCN2)n1C (centres undefined) | 0.383
81 | Cc1ccc(NC(=O)C2CC(=O)OC23CCOC(C)(C)C3)cc1 (centres undefined) | -0.427
82 | CCn1c(Cc2ccc(OC)cc2)nnc1SCC(=O)N1CCN(c2ccccc2)CC1 | 0.352
83 | CC1CCCCN1CCCn1c(=S)[nH]c2ccccc2c1=O (centres undefined) | 3.46 (active)
84 | Cc1cc(OCC(=O)NCC(C)C)cc(C)c1Br | -0.137
85 | CCN(CC(=O)c1c(N)n(C)c(=O)n(C)c1=O)c1cccc2ccccc12 | 2.55
86 | O=C(CCc1ccccc1)NNC(=S)NC(=O)c1ccccc1 | 1.13
87 | CCOC(=O)Nc1nnc(-c2ccc(OC)cc2)s1 | 0.0823
88 | CCOC(=O)N1CCN(C(=O)CCCn2c(=S)[nH]c3ccc(Br)cc3c2=O)CC1 | 1.24
89 | CC(C)C(=O)Nc1ccc(-c2csc(-c3ccccc3)n2)cc1 | -0.165
90 | CCOC(=O)C1CCCN(C(=O)CSCc2ccccc2)C1 (centres undefined) | -1.22
91 | Cn1c(=O)oc2cc(S(=O)(=O)NCCN3CCN(c4ccccc4F)CC3)ccc21 | -0.14
92 | COc1ccccc1/C=C1\NC(=S)N(CC2CCCO2)C1=O (centres undefined) | 0.246

Row | Compound | z-score
93 | CCOC(=O)C(Oc1ccc2c(-c3ccccc3)cc(=O)oc2c1C)c1ccccc1 (centres undefined) | -0.0738
94 | O=C1NC(=S)SC1=C1CCCC1 | 1.36
95 | CCN(c1ccccc1)S(=O)(=O)c1cc(C(=O)Nc2ccccc2Cl)ccc1F | 2.19
96 | Cc1nnc(SCC(=O)N2c3ccccc3C(C)(c3ccc(Cl)cc3)CC2(C)C)s1 (centres undefined) | 0.227
97 | O=C(OCc1ccccc1)C1CCCN1C(=O)c1cccs1 (centres undefined) | -0.219
98 | O=C(CCN1C(=O)c2ccccc2S1(=O)=O)N1CCN(c2ccccc2)CC1 | -0.363
99 | O=C(CCc1ccccc1)NNC(=S)NC(=O)c1ccc(Cl)cc1 | 3.03 (active)
100 | Cc1ccccc1CN1CCN(CC(=O)NCc2ccccc2)C1=O | 0.0216
101 | Cc1cc(C(=O)NC(C)c2ccncc2)cs1 (centres undefined) | 2.05
102 | Cc1nn(C)cc1CNC(=O)Nc1cccc(Cl)c1 | 0.0377
103 | O=C(CN1CCN(c2ccccc2)CC1)Nc1ccc(-n2cnnn2)cc1 | 0.659
104 | Cc1ccc2cc(CN(CCN3CCCC3)C(=O)Nc3ccc(F)cc3)c(=O)[nH]c2c1C | 2.05
105 | CCC1CCCCN1C(=S)Nc1ccc(C(C)=O)cc1 (centres undefined) | -0.196
106 | Cc1cc2c(nn1)CCc1nonc1-2 | 0.0142
107 | CC(=O)c1cccc(NC(=O)CSc2nnc(-c3cccnc3)o2)c1 | 0.059
108 | Fc1ccc(CNC(=S)Nc2cccc(Cl)c2)cc1 | 5.18 (active)
109 | O=C(Nc1cccc(-c2cc3ccccc3oc2=O)c1)c1ccc(Br)o1 | -0.101
110 | CCCNC(=O)Cc1c(OC)ccc2cc(Br)ccc12 | 0.421
111 | Cc1cc(C)c2[nH]c(=O)c(=O)[nH]c2c1 | -0.178
112 | Fc1ccccc1-c1nnc2c3ccccc3nc(N3CCOCC3)n12 | -0.0489
113 | CCc1nc2cc(Cl)c(Cl)cc2[nH]1 | 2
114 | COc1cccc(/C=c2\s/c(=C/C(=O)c3ccc(C)cc3)[nH]c2=O)c1OC | 1.51
